# According to PubChem BioAssay (NCATS):
# Records with an inconclusive call do not appear. Where a call stands in place of a potency, no number is given. Calls of active or inactive are those of the source. Unless noted, calls follow the shape of the full dose curve.
# Legend:
# [1] = target: Peroxisome proliferator-activated receptor delta (Homo sapiens) (UniProt Q03181); test: qHTS assay for small molecule agonists of peroxisome proliferator-activated receptor delta signaling (AID 588534)
# Summary of the method: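 Reporter cells were plated and held 5 hrs at 37 C before compounds were added. After 18 hrs at 37 C, CCF4 dye was loaded for 2 hrs at RT and fluorescence measured.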
# [2] = target: Glucocorticoid receptor (Homo sapiens) (UniProt P04150); test: qHTS assay for small molecule antagonists of glucocorticoid receptor signaling (AID 588533; active = well fitted inhibition curve with a large enough effect in the signal ratio, with a control signal flat, not every such curve was filed as active; the % refers to the signal ratio;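 also: cells stimulated with 2 nM dexamethasone as agonist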; also: potency is read from the fitted curve at half-maximal effect)
# Summary of the method: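 Antagonist-mode qHTS: compound titrations added to GRE-bla HeLa cells, then dexamethasone 2 nM final; 18 h, 37 C. CCF4 FRET fluorescence normalized to dexamethasone and DMSO; IC50 from Hill fit.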
# [3] = target: Glucocorticoid receptor (Homo sapiens) (UniProt P04150); test: qHTS assay for small molecule agonists of glucocorticoid receptor signaling (AID 588532; active = well fitted curve in the direction sought with a large enough effect in the signal ratio, with a control signal flat; the % refers to the signal ratio); settings: HeLa MMTV-bla, beta-lactamase ratio, agonist, 18 h; stronger effect = higher value; percent of dexamethasone control, DMSO zero
# Summary of the method: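 MMTV-bla HeLa, beta-lactamase reporter; medium with 1% charcoal/dextran-stripped FBS; cpds up to 92 uM, 18 h, 37 C; CCF4 readout 460/530 nm; Hill fit → EC50, efficacy vs 0.1 uM dexamethasone = 100%.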
# [4] = qHTS assay for small molecule antagonists of peroxisome proliferator-activated receptor delta signaling (AID 588535; active = well fitted inhibition curve with a large enough effect in the signal ratio, with a control signal flat, not every such curve was filed as active; the % refers to the signal ratio;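 as to max response: cells co-treated with a PPAR-delta agonist as stimulator during compound exposure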); settings: HEK293T PPARd-UAS-bla, beta-lactamase FRET ratio, 18 h; 460 nm channel
# Summary of the method: (§1)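 GeneBLAzer PPAR-delta-UAS-bla HEK293T cells in medium with 2% charcoal/dextran FBS were preincubated 5 hrs at 37 C, then given compounds, incubated 18 hrs at 37 C, and read by CCF4 beta-lactamase fluorescence; IC50 from Hill fits.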
# [5] = target: Peroxisome proliferator-activated receptor delta (Homo sapiens) (UniProt Q03181); test: as above
# Summary of the method: as §1
# [6] = target: Peroxisome proliferator-activated receptor gamma (Homo sapiens) (UniProt P37231); test: qHTS assay for small molecule agonists of peroxisome proliferator-activated receptor gamma signaling (AID 588536; active = well fitted curve in the direction sought with a large enough effect in the signal ratio, with a control signal flat, not every such curve was filed as active; the % refers to the signal ratio)
# Summary of the method: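 HEK293 UAS-bla reporter line, 1% charcoal/dextran FBS; titration, 16 h, 37 C; CCF4 loading 2 h RT; fluorescence 460/530 nm. Normalized to rosiglitazone 2 uM = 100%, DMSO = 0%.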
# Chain of Peroxisome proliferator-activated receptor gamma (Homo sapiens) (P37231 whole entry, looked up): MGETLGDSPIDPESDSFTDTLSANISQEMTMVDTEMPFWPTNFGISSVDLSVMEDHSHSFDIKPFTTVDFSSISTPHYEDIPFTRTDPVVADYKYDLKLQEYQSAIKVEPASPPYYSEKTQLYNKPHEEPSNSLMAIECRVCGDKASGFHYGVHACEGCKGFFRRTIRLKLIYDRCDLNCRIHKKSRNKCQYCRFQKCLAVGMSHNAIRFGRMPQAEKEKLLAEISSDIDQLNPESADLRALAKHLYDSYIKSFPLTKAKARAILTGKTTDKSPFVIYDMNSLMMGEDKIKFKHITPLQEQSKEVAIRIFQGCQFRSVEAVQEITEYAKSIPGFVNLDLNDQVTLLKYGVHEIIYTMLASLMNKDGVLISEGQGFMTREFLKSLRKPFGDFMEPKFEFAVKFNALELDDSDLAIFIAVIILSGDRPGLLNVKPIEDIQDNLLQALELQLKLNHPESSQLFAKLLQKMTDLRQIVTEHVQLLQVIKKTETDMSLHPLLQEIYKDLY
# Chain of Peroxisome proliferator-activated receptor delta (Homo sapiens) (Q03181 whole entry, looked up): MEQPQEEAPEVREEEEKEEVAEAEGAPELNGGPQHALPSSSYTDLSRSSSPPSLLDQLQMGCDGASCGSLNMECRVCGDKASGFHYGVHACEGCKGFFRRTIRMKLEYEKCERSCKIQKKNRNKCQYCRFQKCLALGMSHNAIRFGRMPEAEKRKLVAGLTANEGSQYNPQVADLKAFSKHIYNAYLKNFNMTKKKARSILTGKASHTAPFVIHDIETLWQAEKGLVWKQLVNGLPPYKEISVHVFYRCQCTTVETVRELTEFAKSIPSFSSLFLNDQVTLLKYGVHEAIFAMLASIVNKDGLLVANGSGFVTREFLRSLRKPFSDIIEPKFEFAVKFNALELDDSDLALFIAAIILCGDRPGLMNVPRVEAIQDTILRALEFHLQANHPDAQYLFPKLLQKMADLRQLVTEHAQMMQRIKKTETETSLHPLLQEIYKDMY
# Chain of Glucocorticoid receptor (Homo sapiens) (P04150 whole entry, looked up): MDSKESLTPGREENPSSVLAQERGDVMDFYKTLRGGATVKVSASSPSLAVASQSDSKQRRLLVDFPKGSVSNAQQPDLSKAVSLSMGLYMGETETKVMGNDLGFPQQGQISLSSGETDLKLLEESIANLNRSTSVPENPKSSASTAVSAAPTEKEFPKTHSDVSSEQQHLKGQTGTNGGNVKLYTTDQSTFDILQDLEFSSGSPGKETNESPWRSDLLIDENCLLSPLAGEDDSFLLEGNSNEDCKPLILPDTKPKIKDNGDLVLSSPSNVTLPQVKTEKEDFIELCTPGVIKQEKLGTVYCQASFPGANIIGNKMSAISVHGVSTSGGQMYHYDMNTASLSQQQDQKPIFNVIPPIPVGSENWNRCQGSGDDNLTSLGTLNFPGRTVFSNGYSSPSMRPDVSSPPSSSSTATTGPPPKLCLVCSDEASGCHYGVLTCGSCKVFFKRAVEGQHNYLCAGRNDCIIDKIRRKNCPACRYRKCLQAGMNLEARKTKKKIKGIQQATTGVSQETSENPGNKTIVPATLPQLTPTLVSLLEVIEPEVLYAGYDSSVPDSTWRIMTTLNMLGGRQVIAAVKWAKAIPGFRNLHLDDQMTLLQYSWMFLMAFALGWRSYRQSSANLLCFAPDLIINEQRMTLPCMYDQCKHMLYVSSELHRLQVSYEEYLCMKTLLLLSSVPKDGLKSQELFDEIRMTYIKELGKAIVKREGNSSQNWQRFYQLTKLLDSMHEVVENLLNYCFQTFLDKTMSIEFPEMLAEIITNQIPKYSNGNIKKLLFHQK
smiles,measurement,setting,value
CC(C)(Oc1ccc(Cl)cc1)C(=O)O,outcome,[1],inactive
O=C(OCc1ccccc1)c1ccccc1,outcome,[1],inactive
O=c1[nH]cnc2[nH]ncc12,outcome,[1],inactive
CC(C)Cc1ccc(C(C)C(=O)O)cc1 (stereo unspecified),outcome,[1],inactive
CCc1cc(C(N)=S)ccn1,outcome,[1],inactive
COc1cc(OC)c(C(=O)CCCN2CCCC2)c(OC)c1,outcome,[1],inactive
C[C@]12CCC(=O)C=C1CC[C@@H]1[C@@H]2CC[C@@]2(C)[C@H]1CC[C@]2(C)O,Potency,[2],15.8 µM (active)
Nc1ccccc1,activation,[3],-2.91% (inactive)
same,Potency,[2],inactive
same,max response,[4],1.43%
same,outcome,[5],inactive
same,outcome,[6],inactive
CCCC(C)(COC(N)=O)COC(N)=O,activation,[3],-13.9% (inactive)
same,Potency,[2],inactive
same,max response,[4],-25.1%
same,outcome,[5],inactive
same,outcome,[6],inactive
CC1CC(OC(=O)c2ccccc2O)CC(C)(C)C1 (stereo unspecified),outcome,[1],inactive
O=C1c2ccccc2C(=O)c2ccccc21,max response,[4],36.9%
same,outcome,[5],inactive
same,outcome,[6],inactive
